# Where “and” joins values, the source holds several entries; their conditions need not be identical. Equal values may be shown once. About 2,600 (16%) of roughly 16,000 compounds were called active. Inconclusive results (about 20%) are left out. The call rests on the fitted dose curve; in most records, active means well fitted curve in the direction sought with a large enough effect; inconclusive means small, poorly fitted or top-dose-only effect, or effect the other way; inactive means no such curve, though single readings can be large or run the other way. These entries were drawn from the full list.
# Biological target: Cytochrome P450 2D6 (Homo sapiens) (UniProt P10635)
# Sequence (P10635 whole entry, looked up): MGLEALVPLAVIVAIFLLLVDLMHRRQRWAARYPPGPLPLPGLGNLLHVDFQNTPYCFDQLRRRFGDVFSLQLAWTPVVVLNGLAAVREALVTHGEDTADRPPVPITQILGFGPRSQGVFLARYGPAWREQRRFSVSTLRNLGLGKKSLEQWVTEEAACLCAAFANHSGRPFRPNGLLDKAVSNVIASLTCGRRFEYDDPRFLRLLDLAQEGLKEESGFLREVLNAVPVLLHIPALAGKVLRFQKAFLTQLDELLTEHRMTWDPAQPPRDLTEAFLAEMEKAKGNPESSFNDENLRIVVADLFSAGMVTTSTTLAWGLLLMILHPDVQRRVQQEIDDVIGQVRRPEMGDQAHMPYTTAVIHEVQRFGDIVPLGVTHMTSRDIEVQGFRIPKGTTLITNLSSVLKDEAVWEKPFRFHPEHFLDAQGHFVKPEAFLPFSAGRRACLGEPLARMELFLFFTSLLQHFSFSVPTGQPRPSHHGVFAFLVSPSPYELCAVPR
# Test: Cytochrome panel assay with activity outcomes
# Conditions: recombinant CYP, pro-luciferin dealkylation, luminescence, p450-cyp2d6; series mostly up to 57.1 µM; activity, negative = inhibition: at the top concentration
# On the % scale 0 is the no-effect control and ±100 the full control effect.
SMILES,"activity, negative = inhibition",AC50
c1cncc(CNc2ncncc2-c2cccnc2)c1,-11.4% (inactive),–
COC(=O)[C@@H]1C[C@H]1[C@@H](NC(=O)c1cc(C)on1)c1ccccc1,-20.1% (inactive),–
Nc1nc(N)[n+]([O-])c(N)c1NCO,-8.44% [at 11.4 µM] (inactive),–
COc1ccc(CNc2ncncc2-c2ccc(N(C)C)cc2)c(OC)c1,–,10 µM (active)
O=c1cnc2cnc(N3CCOCC3)nc2n1C1CC1,3.75% (inactive),–
COC(=O)c1nn(-c2ccccc2)c(-c2ccccc2)c1C(=O)c1ccccc1,18.4% (inactive),–
Oc1ccc2ccccc2c1/C=C\c1ccc2c(Br)cc(Br)c(O)c2n1,-2.53% [at 11.4 µM] (inactive),–
Cc1cccc(N2CCN(CC(=O)Nc3ccc(-n4cnnn4)cc3)CC2)c1C,11.1% (inactive),–
N#Cc1cccc(NC(=O)N2CCCC3(CCN(C(=O)c4csnn4)CC3)C2)c1,-2.2% (inactive),–
Cc1onc(-c2ccccc2)c1C(=O)NC(CC(=O)O)c1ccc(OC(C)C)cc1 (stereo unspecified),3.77% (inactive),–
O=C(Nc1cccc(-c2nc3ccccc3s2)c1)c1ccc2c(c1)OCO2,–,0.1 µM (active)
O=C1C2=CC[C@H]3C(=O)N(c4cccc(Oc5ccccc5)c4)C(=O)[C@@H]3[C@@H]2[C@H](O)[C@@H]2O[C@H]12,1.91% [at 11.4 µM] (inactive),–
COc1cc(CN2CCCCC2)cc2cc(C(=O)O)c(=O)oc12,4.16% [at 11.4 µM] (inactive),–
Cc1cccc(C)c1NC(=O)C(c1ccccc1)N1CCC1=O (stereo unspecified),-9.63% (inactive),–
Cc1cccc(NC(=O)Cn2cccc2)c1,-5.49% (inactive),–
COc1ccc(CCNC(=O)c2ccccc2NC(=O)c2ccco2)cc1OC,-17.1% (inactive),–
CC(C)(C)OC(=O)[C@H]([C@@H]1N[C@@H](C(=O)O)C(C)(C)S1)N1C(=O)c2ccccc2C1=O,13.9% [at 11.4 µM] (inactive),–
CCC1(C)Cc2c(sc3nnn(CC(=O)Nc4cccc5ccccc45)c(=O)c23)CO1 (stereo unspecified),–,15.8 µM (active)
O=C(N/N=C/c1ccco1)c1ccccn1,–,inactive
COC(=O)[C@@H]1CC[C@H](C)[C@@H](c2ccc(C)cc2)N1C(=O)c1ccc(/C=N\OC[C@@H](O)[C@H]2O[C@H]3OC(C)(C)O[C@H]3[C@@H]2O)cc1,3.7% [at 11.4 µM] (inactive),–
Cc1nc(-c2cccc(NC(=O)c3cc4cc(Br)ccc4oc3=O)c2)cs1,–,inactive

SMILES,"activity, negative = inhibition",AC50
Cc1cc(NC(=O)CSc2n[nH]c(-c3cccs3)n2)no1,-3.95% (inactive),–
O=c1[nH]c(=O)n([C@@H]2C[C@H](O)[C@H](CO)O2)cc1C(F)(F)F,10.1% [at 25.6 µM] (inactive),–
N#C/C(=C(\O)C(=O)O)c1ccc(-c2cccc3ccccc23)cc1,14.5% [at 11.4 µM] (inactive),–
O=C1C[C@@H](O)[C@@H](O)[C@H]2[C@@H]3C(=O)N(C4CCCCC4)C(=O)[C@@H]3CC[C@H]12,9.04% [at 11.4 µM] (inactive) and 6.81% [at 11.4 µM] (inactive) and 7.19% [at 11.4 µM] (inactive),–
O=C(O)c1cccnc1,-0.65% [at 25.6 µM] (inactive),–
C[C@@H]1NC(=O)C/C=C\[C@@H](C)[C@@H]2C=C[C@H](O)[C@@H](COC(=O)[C@H](C)NC(=O)C/C=C\[C@@H](C)[C@@H]3C=C[C@H](O)[C@@H](COC1=O)O3)O2,9.45% [at 11.4 µM] (inactive),–
C=CCNC(=O)c1ccccc1Cl,-3% (inactive),–
Cc1ccc(-c2cc(C(=O)NCc3ccco3)c3ccccc3n2)s1,-16.4% (inactive),–
CCc1c(O)nc(SCC(=O)NC(C)(C)C)n(-c2ccccc2)c1=O,-8.15% (inactive),–
CCc1ccc(NC(=O)C2CCN(S(=O)(=O)c3c(C)[nH]c(=O)[nH]c3=O)CC2)cc1,0.298% (inactive),–
COc1ccc(CNc2nc3ccccc3n2Cc2ccccc2)cc1OC,–,0.794 µM (active)
C[C@H]1[C@H](C)OC(=O)C[C@H](O)C[C@H](O)C[C@H](O)CC[C@H](O)[C@H](O)CC(=O)C[C@H](O)[C@H](C(=O)O)[C@H](O)C[C@H](O[C@@H]2O[C@@H](C)[C@H](O)[C@@H](N)[C@@H]2O)C=CC=CC=CC=CCCC=CC=C[C@@](C)(O)[C@H]1O,-1.84% [at 11.4 µM] (inactive),–
COC(=O)[C@@]1(Cc2ccc(OC)cc2)[C@H]2c3cc(C(=O)N4CCCC4)n(CCn4cc([N+](=O)[O-])nc4C)c3C[C@H]2CN1C(=O)c1ccccc1,-0.835% (inactive),–
CCC(=O)Nc1cccc(C(=O)/C=C/c2ccccc2)c1,-16.4% (inactive),–
CO[C@@H]1COC(=O)[C@H](CCSC)NC(=O)C/C=C\[C@@H](C)COC(=O)[C@@H]2CCCN2C(=O)C/C=C\[C@H]1C,11.2% [at 11.4 µM] (inactive),–
COC(=O)c1ccc(C(NC(=O)c2ccccc2)[C@]2(C)C[C@H]2C2CCCCC2)cc1 (stereo partly specified),3.73% (inactive),–
Fc1ccc(CSc2ncnc3sc4c(c23)CCCC4)cc1,-16.6% (inactive),–
Cc1ccc(C)c(NC(=O)NCc2ccc(Cl)cc2)c1,–,3.98 µM (active)
CC1(C)CO[C@H](CC(=O)O)CN1,–,0.00631 µM (active)
COc1ccc(-c2cc(C3CCN(c4cc(Cl)nc(N)n4)CC3)[nH]n2)cc1,-25.5% (inactive),–
